The full list was thinned out, with hits kept by preference.
FBPA Giardia inh – blocks Giardia fructose-bisphosphate aldolase activity | purified Giardia FBPA | 0.71% of 290,000 active | Potency, µM (top dose mostly 59.6 µM), inactives show top-dose activity, negative = inhibition, usual class: inhibitors | AID 2451; further: potency means the concentration at half of the fitted maximal effect; on the % scale 0 is the no-effect control and ±100 the full control effect; nearly all actives have a fitted effect of over 55% in size
Target sequence (A8B2U2 whole entry, looked up): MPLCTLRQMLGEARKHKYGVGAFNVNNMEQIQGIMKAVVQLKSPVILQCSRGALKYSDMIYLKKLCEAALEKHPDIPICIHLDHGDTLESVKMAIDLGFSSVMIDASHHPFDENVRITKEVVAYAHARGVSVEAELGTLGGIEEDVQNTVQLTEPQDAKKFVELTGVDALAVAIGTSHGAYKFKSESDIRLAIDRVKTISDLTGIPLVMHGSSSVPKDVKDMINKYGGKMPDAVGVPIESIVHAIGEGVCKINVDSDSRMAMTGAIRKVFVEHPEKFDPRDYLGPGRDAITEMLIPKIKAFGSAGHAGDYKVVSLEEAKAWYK
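40 nM FBPA preincubated 10 min at RT with compound (up to 57.5 uM final), then substrate plus GAPDH/TPI/NAD/arsenate coupling and diaphorase/resazurin added. Fluorescence read after 20 min at RT, 525/598 nm.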
CHX counter – affects cycloheximide protein synthesis inhibition readout, counter-screen; AID 2314; 12% of 300,000 active; cell reporter, cycloheximide protein synthesis inhibition counterscreen; max response, %; in the data active means max response mostly above about 13%, no sharp cut-off; inactive means mostly below about 14%; further: read at 38.3 µM for the half of the compounds with a filed dose; 0% is about no effect
Shiga toxin inh – Shiga toxin inhibition | Vero cells, Shiga toxin protein synthesis inhibition reporter | inhibition, % at 38.7 µM | 9.2% of 290,000 active | AID 2315; in the data active means inhibition mostly above about 28%, no sharp cut-off; inactive means mostly below about 43%; further: 0% is about no effect
Tb PYK inh – T. brucei pyruvate kinase inhibition | Q57TT1 | TbPYK enzyme, Kinase-Glo Plus ATP luminescence, 45 min | Potency, µM (series often up to 76.8 µM), for the others: top-dose activity, negative = inhibition, most hits filed as inhibitors | 0.12% of 410,000 active | AID 624173; further: potency means the concentration at half of the fitted maximal effect; on the % scale 0 is the no-effect control and ±100 the full control effect; nearly all actives have a fitted effect of over 50% in size
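Luminescent Kinase-Glo Plus end-point after 45 min room-temperature reaction of T. brucei pyruvate kinase started with 130 uM ADP (final). Buffer TEA 50 mM pH 7.2 with KCl, MgCl2, BSA, Tween-20; titration-based qHTS with fitted concentration-effect curves.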
RE007 growth inh – less growth of the S. pombe RE007 Vpr strain | S. pombe RE007 Vpr strain, BacTiter-Glo ATP luminescence, 24 h | Potency, µM (titrated, usually from 92.2 µM), inactives show top-dose activity change, negative = less growth, most hits filed as inhibitors | 0.21% of 360,000 active | AID 651644; active means well fitted falling curve with a large enough effect; inconclusive means small, poorly fitted or top-dose-only effect; inactive means no such curve, though single readings can be large or run the other way; further: potency means the concentration at half of the fitted maximal effect; on the % scale 0 is the no-effect control and ±100 the full control effect; nearly all actives have a fitted effect of over 50% in size
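Fission yeast RE007 carrying one integrated HIV-1 vpr copy, seeded at OD 0.01 in PMG+AL medium with 23 nL pinned compound. Grown 24 h at 30 degrees; viability read by BacTiter-Glo luminescence after 5 min.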
LmPK inh – inhibitors of Leishmania mexicana pyruvate kinase. Q27686. purified LmPK, Kinase-Glo ATP luminescence, 1 h. Potency, µM (titrated, usually from 57.5 µM), for inactives: at the highest dose activity change, negative = inhibition, hits mostly inhibitors. 0.37% of 290,000 active; further: potency means the concentration at half of the fitted maximal effect; on the % scale 0 is the no-effect control and ±100 the full control effect
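Kinase-Glo luminescence read after 1 h RT reaction of 0.1 nM LmPK with 0.5 mM PEP and 0.1 mM ADP. Activity scaled between uninhibited and enzyme-free controls.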
Numbers without * were called inactive; i = inactive; ? = inconclusive; . = not tested or not shown; + = active, no number; [ ] = another dose, or the depositor's remark. Unless noted, the call rests on the fitted dose curve; in most records, active means well fitted curve in the direction sought with a large enough effect; inconclusive means small, poorly fitted or top-dose-only effect, or another doubt; inactive means no such curve, though single readings can be large; an effect the other way counts as inactive or inconclusive.

SMILES	FBPA Giardia inh	CHX counter	Shiga toxin inh	Tb PYK inh	RE007 growth inh	LmPK inh
Cc1cccc(CNC(=O)c2ccc(N3Cc4ccccc4Oc4ncccc43)s2)c1	.	.	.	-0.2%	.	.
CCn1ccc2cc(S(=O)(=O)N3CCCN(C(=O)Nc4ccc(C)c(F)c4)CC3)ccc21	.	.	.	-9.9%	.	.
N#CC1=C2SCN(Cc3ccccc3)CN2C(=O)CC1c1ccc2c(c1)OCO2 (configuration not stated)	0.889µM*	-1.4	-5.1	?	10.6%	-5.5%
Cc1onc(-c2ccccc2)c1C(=O)Nc1nc2c(s1)C(=O)CC(C)(C)C2	.	1.4	-9.6	1.7%	-7.7%	-1.6%
c1ccc(CNc2ncnc3nc[nH]c23)cc1	-4.1%	13.0	17.2	-9.3%	-11.7%[18.4 µM]	-3.9%
CC1CCc2c(sc3nc(SCC(=O)NCc4ccco4)nc(N)c23)C1 (configuration not stated)	-3.1%	16.6*	42.1	-7.0%	-7.1%	0.1%
Cc1cc(N2CCN(C)CC2)nc2ccc(NC(=O)c3ccc4c(c3)OCO4)cc12	-9.5%	20.5*	37.5	-1.4%	3.1%	-0.3%
COc1ccc(C(O)c2nc(-c3ccc(F)c(Cl)c3)cs2)cc1 (configuration not stated)	.	.	.	-0.7%	?	.
CC(C)N1CCN(Cc2nc(-c3ccccc3)cs2)CC1CCO (configuration not stated)	-2.9%	19.7*	24.3	5.8%	0.1%	5.0%
COc1ccccc1NC(=O)c1cccc2c(Br)cccc12	-0.2%	4.1	38.8	9.1%	-13.3%	2.4%
CC(=O)Nc1ccc(NC(=O)c2ccc(-c3ccc([N+](=O)[O-])cc3)o2)cc1	1.6%	-1.6	1.0	8.0%	-5.2%	4.5%
O=C(CNC(=O)[C@@H]1Cc2ccccc2CN1)NC1CCCC1	.	24.3*	53.0	-1.8%	-3.5%	4.7%
Brc1ccc(N/N=C(/N=Nc2nn[nH]n2)c2ccccc2)cc1	?	19.0*	52.5	-18.2%	-0.7%	?
CC(=O)Nc1ccc2c(c1)CCCC2=O	-16.2%	15.6*	35.3	0.3%	-12.0%	-3.9%
O=C(COC(=O)c1cccs1)NC1CCCCC1	-1.0%	42.6*	94.3*	6.3%	-5.2%	-2.4%
C/C(CC(=O)Nc1cccc(Cl)c1Cl)=N\NC(=O)c1ccccc1N	-13.0%	37.4*	111.9*	0.5%	-9.6%	-0.7%
Cc1nc(CNC(=O)c2cc(COc3ccc(F)cc3Cl)on2)cs1	-3.1%	7.7	10.1	8.8%	3.7%	4.2%
Cc1cc2ccccn2c1C(=O)c1ccccc1Br	-0.1%	6.2	-7.8	-1.0%	-23.7%	1.1%
COc1ccc(C(=O)NC(=S)NNC(=O)c2ccc(O)cc2)cc1[N+](=O)[O-]	17.8%	39.5*	85.9*	3.3%	-10.2%	4.0%
O=C(CSc1nnc(-c2ccc(O)cc2)o1)Nc1cccc(O)c1	6.9%	24.0*	63.9	0.9%	78.1%	1.9%
O=C1c2ccccc2C(=O)N1CCSc1nncs1	7.0%	-1.5	7.4	2.2%	-0.2%	1.9%
CCc1ccc(NC(=O)N2CC(C)Oc3ccc(C)cc32)cc1 (configuration not stated)	.	.	.	6.2%	.	.
Cc1ccc([N+](=O)[O-])cc1NC(=O)C1CCCC1	-2.7%	-2.7	-11.8	0.4%	0.6%	-0.3%
Cc1oc2c(C)c3oc(=O)c(CCC(=O)N4CCCCC4)c(C)c3cc2c1C	.	.	.	-3.2%	.	.
CN1CCC(=NNC(=O)c2ccco2)CC1	-5.4%	66.6*	78.6*	-7.5%	3.9%	6.2%
SMILES	FBPA Giardia inh	CHX counter	Shiga toxin inh	Tb PYK inh	RE007 growth inh	LmPK inh
C/C(CC(=O)Nc1ccc(Cl)c(C(F)(F)F)c1)=N\NC(=O)c1cc2ccccc2cc1O	-10.5%	12.7*	-7.1	2.2%	0.7%	-2.3%
COCCn1c(C)cc(/C=C(\C#N)C(=O)OCC(=O)Nc2ccc(S(N)(=O)=O)cc2)c1C	.	.	.	-3.7%	-6.2%	.
Cc1oc2ccc(O)cc2c1C(=O)c1ccccc1	3.3%	14.7*	45.2	-0.1%	-23.3%	-1.6%
CC1(C)CC(=O)C2=C(C1)OC(N)=C(C#N)C2C#Cc1ccccc1 (configuration not stated)	-29.2%	6.4	22.5	-21.0%	5.62µM*	3.1%
COc1ccccc1-c1ccc(Nc2ccc(C(=O)N3CCOCC3)cc2)nn1	-1.3%	11.9	19.6	6.1%	-2.2%	-12.5%
COc1ccc(NC(=O)/C=C/c2ccccc2)c([N+](=O)[O-])c1	11.2%	65.2*	126.1*	-5.4%	24.0%	1.3%
Cc1cccc(Nc2nc(-c3ccccc3)c3cc(C)ccc3n2)c1	.	.	.	1.2%	.	.
CC(=O)c1cccc(NC(=O)NC2CCCCCCC2)c1	1.3%	36.0*	49.7	-5.8%	6.4%	1.5%
Cc1cccc(OC(=O)Nc2ccc(C(=O)O)c(O)c2)c1	.	.	.	-14.9%	11.3%	.
c1ccc2[nH]c(C3CC3)nc2c1	-9.5%	-1.8	1.2	-3.2%	0.9%	-1.8%
O=C(COc1ccc(F)c(Cl)c1)c1ccc[nH]1	1.0%	36.2*	39.8	-4.1%	-4.5%	-6.6%
CSc1ccccc1NC(=O)c1cc(C)on1	-0.6%	44.5	99.3	-15.2%	-11.2%	0.4%
CC(=O)NC(CSC(CC(=O)c1ccco1)c1ccc(C)cc1)C(=O)O (configuration not stated)	-9.5%	57.0*	105.4*	-5.5%	?	?
Cc1c2cnn(-c3ccccc3)c(=O)c2c(C)n1CCCC(=O)Nc1cccc(F)c1	.	.	.	-4.6%	.	.
Cc1nc(=S)c2ccccc2[nH]1	-12.5%	14.0	7.6	-14.2%	15.6%	4.0%
O=C(/C=C/c1ccc([N+](=O)[O-])cc1)NCCc1ccccc1	0.7%	9.2	17.8	-19.7%	-7.5%	2.2%
O=C(N/N=C/c1ccccc1[N+](=O)[O-])c1cccs1	-0.4%	40.6*	88.5*	-4.4%	60.9%	-13.0%
COC(=O)c1[nH]c2ccc(C)cc2c1NC(=O)Nc1ccc(OC)cc1	-0.1%	19.0*	40.1	-17.7%	-0.6%	-2.0%
S=C(Nc1ccccn1)Nc1ccccc1Cl	-19.6%	34.9*	71.9*	1.1%	-2.9%	6.5%
CCc1nc(SCc2ccc(Cl)cc2)n[nH]1	-26.8%	33.4*	41.1*	7.2%	0.3%	-0.8%
COc1ccc(S(=O)(=O)N2CCN(C(=O)CCSc3ccccc3)CC2)cc1	.	.	.	-0.5%	15.5%	.
O=C(O)CCn1c(SCCOc2ccccc2)nc2ccccc21	7.4%	13.9*	.	-7.3%	-5.7%	-4.3%
CCCn1c2ccccc2c2cnn(CC(=O)N(CCCOC)Cc3ccco3)c(=O)c21	.	.	.	-2.7%	.	.
Cc1cc(C)c2nc(-c3ccncc3)cc(C(=O)N3CCN(Cc4ccccc4Cl)CC3)c2c1	-0.6%	7.7	-9.2	-3.5%	-14.6%	0.8%
c1ccc(Oc2nc(-c3ccccn3)nc3ccccc23)cc1	-6.7%	35.6*	34.7*	-4.8%	-17.1%	-5.2%
CCOC(=O)Nc1ccc(C(=O)Oc2ccccc2)c(O)c1	-10.4%	37.4*	103.7*	-3.3%	3.6%	-7.0%
Cc1c(NC(=O)c2cccs2)cccc1-c1nc2ccccc2s1	-4.3%	17.7	23.2	-14.7%	-12.8%	1.7%

Bioassay records deposited in PubChem by National Center for Advancing Translational Sciences (NCATS).
